Compounds with a hit are over-represented: about 10% of the library has one in this group of screens.
RORgamma inh = blocks mouse ROR gamma transcriptional activity; 310,000 tested, 5.4% active; Drosophila S2 Gal4-RORgamma UAS-luciferase reporter, 20 h; Potency, µM (series often up to 53.6 µM), for the others: at the highest dose activity change, negative = inhibition, actives largely listed as inhibitors; P51450; AID 2551; note: % is set by controls: 0 for no effect and ±100 for the full control effect; nearly all actives have a fitted effect of over 60% in size
Target sequence (P51450 whole entry, looked up, the tested form may be a part): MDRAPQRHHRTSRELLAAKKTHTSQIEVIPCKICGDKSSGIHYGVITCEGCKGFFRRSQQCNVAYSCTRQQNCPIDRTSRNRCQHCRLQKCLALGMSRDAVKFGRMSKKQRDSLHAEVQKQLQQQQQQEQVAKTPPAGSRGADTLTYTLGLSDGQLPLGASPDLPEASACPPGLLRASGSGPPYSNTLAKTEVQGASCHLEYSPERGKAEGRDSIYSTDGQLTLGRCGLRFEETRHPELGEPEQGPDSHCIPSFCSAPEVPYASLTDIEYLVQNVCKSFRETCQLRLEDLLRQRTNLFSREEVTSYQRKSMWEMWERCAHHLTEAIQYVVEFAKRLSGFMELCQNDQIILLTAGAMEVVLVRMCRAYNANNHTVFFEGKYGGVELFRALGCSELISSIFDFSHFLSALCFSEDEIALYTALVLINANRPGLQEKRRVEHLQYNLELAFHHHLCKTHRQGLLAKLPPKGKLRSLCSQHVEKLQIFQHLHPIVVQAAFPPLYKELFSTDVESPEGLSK
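Compounds are pin-transferred onto Drosophila Schneider cells expressing a copper-inducible Gal4–ROR gamma transactivation domain fusion. After 1 hr, copper sulfate is added to 700 uM final; luciferase is read 20 hr later.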
MCF10A rerep = induces DNA re-replication in MCF 10a normal breast cells; MCF 10A DNA re-replication, Hoechst nuclear intensity, 48 h; Potency, µM (highest dose often 46.1 µM), without a hit: at the highest dose activity, positive = re-replication, hits mostly activators; 350,000 tested, 2.9% active; note: % of control where 0% means no effect; nearly all actives have a fitted effect of over 50% in size
SW480 rereplic = DNA re-replication induction in SW480 cells; SW480 DNA re-replication, Hoechst DNA content imaging, 48 h; Potency, µM (doses to about 46.1 µM), inactives show at the top dose re-replication activation, most hits filed as activators; 340,000 tested, 1.8% active; note: % of control where 0% means no effect; nearly all actives have a fitted effect of over 55% in size
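Per well, 250 cells were exposed to pinned compound for 48 hr. Nuclear DNA was visualised with Hoechst (40 min, 37 C) and total object intensity recorded by fluorescence scanning.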
KB-V1 cytotox = KB-V1 MDR subline cytotoxicity; KB-V1 MDR cells viability, CellTiter-Glo, 72 h; Potency, µM (titrated, usually from 46.1 µM), usual class: cytotoxic; 400,000 tested, 3.4% active; note: % is set by controls: 0 for no effect and ±100 for the full control effect; nearly all actives have a fitted effect of over 60% in size
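KB-V1 cells (P-gp-expressing MDR subline of KB-3-1) in phenol-red-free DMEM with 10% FBS were exposed to library compounds over a concentration series for 72 h at 37 degrees C. Viability read by CellTiter-Glo luminescence; concentration-effect curves fitted after normalization.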
KB-3-1 cytotox = kills parental KB-3-1 adenocarcinoma cells; KB-3-1 viability, CellTiter-Glo ATP luminescence, 72 h; Potency, µM (top dose mostly 46.1 µM), actives largely listed as cytotoxic; 400,000 tested, 1.4% active; AID 1347075; note: % is set by controls: 0 for no effect and ±100 for the full control effect; nearly all actives have a fitted effect of over 60% in size
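Luminescent ATP read-out (CellTiter-Glo) measures survival of drug-naive KB-3-1 cells after 72 h compound exposure at 37 °C. Titration series was screened from lowest to highest concentration, with DMSO vehicle plates as background controls.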
VP16 counter = Gal4-VP16 reporter inhibition counter-screen; Drosophila S2 Gal4-VP16 UAS-luciferase, luminescence, 20 h; Potency, µM (doses to about 53.6 µM), for the others: top-dose activity, negative = inhibition, usual class: inhibitors; 310,000 tested, 3.5% active;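 note: Gal4-VP16 expression switched on by copper sulfate through the metallothionein promoter; % is set by controls: 0 for no effect and ±100 for the full control effect; nearly all actives have a fitted effect of over 50% in size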
The depositor's hits bear a star; i = inactive; ? = inconclusive; . = no result shown; [ ] = another dose, or the depositor's remark. Calls come from the whole dose curve; as a rule, active = well fitted curve in the direction sought with a large enough effect; inconclusive = small, poorly fitted or top-dose-only effect, or another doubt; inactive = no such curve, though single readings can be large; an effect the other way counts as inactive or inconclusive. Potency is the fitted concentration of half-maximal effect.

SMILES | RORgamma inh | MCF10A rerep | SW480 rereplic | KB-V1 cytotox | KB-3-1 cytotox | VP16 counter
Cn1c(NCc2ccco2)nc2c1c(=O)n(Cc1ccc(Cl)cc1Cl)c(=O)n2C | -9% | ? | 16µM* | i | i | -3%
CCOC(=O)N1CCN(c2nc(SC)nc3sc4c(c23)CC(C)(C)OC4)CC1 | -14% | 14% | -4% | i | i | 5%
COc1cc(CNC(=O)c2cc(-c3cc(Cl)ccc3C)n[nH]2)cc(OC)c1 | . | . | . | i | i | .
C/C(=N\NC(=O)Cc1ccc(Cl)cc1)c1ccc(F)cc1 | ? | 0% | 0% | i | i | -7%
O=C(N/N=C/c1ccccc1)C(=O)N/N=C/c1ccccc1 | -37% | 1% | -5% | i | i | -5%
O=C(NCc1ccccc1Cl)c1ccc(NC(=O)c2nsc3ccccc23)cc1 | . | . | . | i | i | .
C#CCN1C(=O)C(O)(CC(=O)c2ccc3c(c2)OCCO3)c2ccccc21 (stereo unspecified) | 14% | -5% | -6% | i | i | 3%
Nc1c(-c2ccc(Cl)cc2)cnn1-c1cccc(C(F)(F)F)c1 | 13% | 10% | 0% | i | i | 20%
O=C(N/N=C/c1ccccc1[N+](=O)[O-])c1ccc(COc2ccccc2-c2ccccc2)cc1 | 19% | -7% | -4% | 2.1µM* | ? | -16%
COc1ccc([C@@H]2C[C@H]3[C@@H](CN2S(=O)(=O)c2ccccc2)C(=O)C[C@@H](c2cccc4ccccc24)N3S(=O)(=O)c2ccc(C)cc2)cc1 | . | . | . | i | i | .
COc1ccc(/C=N/NC(=O)c2cccc(Br)c2)cc1CSc1ccccn1 | ? | 15µM* | ? | 12µM* | ? | ?
CC(C)OCCCn1c(SCc2ccccc2C#N)nc2c(sc3ccccc32)c1=O | . | . | . | i | i | .
CC(=O)Nc1sc(C)c(C)c1C(=O)OCC(=O)NCc1ccc(Cl)cc1 | . | 2% | -18% | i | i | .
Cc1ccc2[nH]c(=O)c(CN(Cc3ccc4c(c3)OCO4)Cc3nnnn3C3CCCC3)cc2c1 | 22% | ? | ? | 18µM* | i | -20%
COc1ccc(NC(=O)c2cc(-c3ccc(C)c(C)c3O)n[nH]2)cc1Cl | -23% | 18µM* | ? | i | i | -5%
S=C(NCc1cccs1)Nc1cccc(Cl)c1Cl | 10µM* | 15% | -3% | i | i | 8.9µM*
COc1ccc2c(c1)CCc1c(C(=O)Nc3c(C)nn(Cc4ccc(C)cc4)c3C)noc1-2 | . | . | . | i | ? | .
O=C(NC(=S)NCc1ccc(F)cc1)c1ccccc1 | 5µM* | -1% | ? | 21µM* | i | ?
COc1cc(SC)ccc1C(=O)Nc1ccc2c(c1)OCO2 | -23% | 21% | 2% | ? | ? | -11%
COc1ccc(C(=O)NNC2CC(=O)N(Cc3ccc(Cl)cc3)C2=O)cc1OC (stereo unspecified) | ? | -4% | -9% | i | i | 7.1µM*
CC(C)N1CC2(CC(c3ccccc3C(F)(F)F)=NO2)CN1C(=O)c1ccco1 (stereo unspecified) | . | . | . | i | i | .
CCOC(=O)[C@]12CCCC=C1N(Cc1ccccc1)C(=O)[C@H](CC(=O)N1CCN(C(=O)C3CC3)CC1)C2 | . | . | . | i | i | .
NC(=S)N/N=C/c1ncc(C(F)(F)F)cc1Cl | 0.63µM* | ? | ? | i | i | 0.5µM*
CC(C)(C)c1ccc(C(=O)Nc2ccc(-c3nc4ccccc4[nH]3)cc2)cc1 | . | . | . | i | i | .
Cc1ccsc1C(=O)OCC(=O)NCCNC(=O)COC(=O)c1sccc1C | . | 2% | -3% | i | i | .
SMILES | RORgamma inh | MCF10A rerep | SW480 rereplic | KB-V1 cytotox | KB-3-1 cytotox | VP16 counter
O=C(Nc1cccc(-c2nnco2)c1)c1cccs1 | 30% | -6% | -5% | i | i | 3%
Cn1c(=O)c2c(ncn2CCCc2ccccc2)n(C)c1=O | -3%[10 µM] | 0% | -9% | 15µM* | ? | -1%
COc1ccccc1OCCn1c(CCNC(=O)C2CCCCC2)nc2ccccc21 | . | . | . | i | i | .
CC(=O)Nc1ccc(/C=C/c2nc3ccccc3[nH]c2=O)cc1 | -5% | ? | ? | i | i | 7%
CN(C)c1ccc(C(=O)OCC(=O)Nc2cccc(S(=O)(=O)N3CCCC3)c2)cc1 | . | 10% | 4% | 16µM* | i | .
Cc1ccc(NC(=O)CN2C(=O)CC(c3ccc(C)c(C)c3)=Nc3ccccc32)cc1 | . | . | . | i | i | .
C=CCn1c2ccccc2c2nnc(SCN3C(=O)c4ccccc4C3=O)nc21 | 9% | 0% | 1% | i | i | -8%
CC1CCN(CCCNC(=O)c2coc3nc4ccccc4nc23)CC1 | ? | 15µM* | 8% | i | i | 5%
O=C(CC1N=C2c3ccccc3N=C(SCc3cccc(F)c3)N2C1=O)NCc1ccc2c(c1)OCO2 (stereo unspecified) | . | . | . | ? | i | .
CN1CCN(/N=C/c2ccc(N(c3ccccc3)c3ccccc3)cc2)CC1 | 28% | 16µM* | 14% | i | i | 1%
Cc1cccc(NC2=NC(=S)N(c3cccc(C(=O)O)c3)C23CCCCC3)c1 | 3% | -5% | -124% | i | i | 0%[10 µM]
O=C(CCC(=O)Nc1ccc(Br)cc1)N/N=C/c1ccccc1O | ? | 16% | ? | ? | ? | ?
Cc1ccc(C(=O)Nc2ncc(C)s2)o1 | ? | 20% | -11% | i | i | -7%
COc1cccc(Cn2nnc(C(=O)NCc3ccc(Cl)cc3Cl)c2N)c1 | . | . | . | i | i | .
Cc1ccc(N=Cc2nc(-c3ccc(C)cc3)oc2O)cc1 | 4% | 6.5µM* | ? | i | i | 6%
COC(=O)Cc1[nH]n(-c2nc3ccccc3s2)c(=O)c1C(C)=Nc1ccc(Cl)cc1 | 11µM* | -2% | -1% | i | i | -20%
CCCOc1ccc(/C=N/Nc2ccccc2[N+](=O)[O-])c(O)c1 | 7.1µM* | 16% | -83% | ? | ? | ?
CC1(C)N=C(SCC(=O)Nc2ccccc2)C(c2ccc(Cl)cc2)=N1 | 19% | ? | -3% | ? | i | 7%
O=C(COC(=O)C1CCCCC1)NCc1ccc(Cl)cc1 | . | -6% | -1% | i | i | .
O=C1C=C(Nc2ccc(F)cc2)c2ccccc2C1=O | . | ? | 9.2µM* | 21µM* | ? | .
COc1ccc(CCNC(=O)Nc2nc(C(N)COCc3ccccc3)cs2)cc1OC (stereo unspecified) | . | . | . | i | i | .
CCc1ccc(CNC(=O)c2ccc3nc(C4CCCCC4)oc3c2)nc1 | 6.3µM* | . | . | . | . | 11µM*
CCOc1ccc2[nH]c(=O)c(CN(Cc3ccco3)C(=O)c3ccc(Br)cc3)cc2c1 | 24% | 16µM* | ? | 23µM* | ? | -16%
